From PubChem BioAssay (NCATS)
Records with an inconclusive call do not appear. The source made the active and inactive calls. Unless noted, calls follow the shape of the dose curve; as a rule, active = well fitted curve in the direction sought with a large enough effect; inconclusive = small, poorly fitted or top-dose-only effect, or another doubt; inactive = no such curve, though single readings can be large; an effect the other way counts as inactive or inconclusive.

Tests used:
[1] = biological target: Cytochrome P450 1A2 (Homo sapiens) (UniProt P05177); assay: p450-cyp1a2 (AID 410; calls by dose curve;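 also: -100% = full effect of reference inhibitor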)
In short: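 20nM CYP1A2, 100uM Luciferin-ME (=Km), 100mM KPO4; cpd 10 min RT; +NADPH regen, 60 min RT; stop/detect 20 min; luminescence. Normalized to furafylline 57 uM = full inhibition.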

[2] = biological target: 3',5'-cyclic-AMP phosphodiesterase 4B (Homo sapiens) (UniProt Q07343); assay: qHTS Assay for Inhibitors of PDE-IV (AID 607; active = well fitted activation curve with a large enough effect in the main read-out, with a control signal flat, not every such curve was filed as active; also: % of control where 0% means no effect)
In short: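 ACTOne HEK293 cells carry a modified cAMP-gated CNG channel and express endogenous PDE4; plated 1000 cells/well, compounds up to 22.9 uM final. Membrane-potential dye fluorescence (ex 535/em 590) was read; parental cells received 10 uM forskolin + 100 uM RO 20-1724.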

[3] = qHTS for differential inhibitors of proliferation of Plasmodium falciparum line W2 (AID 1883); conditions: Potency: Plasmodium falciparum W2 proliferation inhibition;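 also: potency is read from the fitted curve at half-maximal effect; parasites grown with compound for 72 h before lysis and staining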
[4] = qHTS for differential inhibitors of proliferation of Plasmodium falciparum line HB3 (AID 1886); conditions: Potency: Plasmodium falciparum HB3 proliferation inhibition;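 also: parasites grown with compound for 72 h before SYBR Green readout; plate controls were vehicle for no effect and reference inhibitor for full effect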
[5] = biological target: ATP-dependent DNA helicase Q1 (Homo sapiens) (UniProt P46063); assay: qHTS Validation Assay for Inhibitors of RecQ-Like Dna Helicase 1 (RECQ1) (AID 2353);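 also: plate controls were DMSO vehicle for no effect and enzyme-free control for full effect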
In short: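 RECQ1T1 50 nM; forked duplex (20 bp + 30-nt ss tails) 200 nM, ATP 2 mM final; pH 8.0, 2 mM MgCl2, 2.5 ug/ml poly(dI-dC); 15 min compound preincubation; discontinuous kinetic read over 2 h at RT.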

[6] = Quantitative high throughput screen for delayed death inhibitors of the malarial parasite plastid, 96 hour incubation (AID 488745);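 also: luciferase-expressing P. falciparum in erythrocytes at 2% hematocrit and 0.1% parasitemia; series mostly up to about 29 µM; % is scaled to controls: 0 for no effect and ±100 for the full control effect; nearly all actives have a fitted effect of over 70% in size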
In short: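 Luciferase-expressing P. falciparum, infected RBCs 2% Hct/0.1% parasitemia (final); 96 h cpd exposure, 37 C, 5% CO2; RPMI 1640 + 0.5% Albumax, bicarbonate, gentamycin. Readout: luminescence loss = growth inhibition.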

[7] = Quantitative high throughput screen for delayed death inhibitors of the malarial parasite plastid, 48 hour incubation (AID 488752); also: % is scaled to controls: 0 for no effect and ±100 for the full control effect; nearly all actives have a fitted effect of over 65% in size
In short: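 Luciferase-expressing P. falciparum in RBCs, 2% Hct, 0.1% parasitemia final; RPMI 1640 + 0.5% Albumax; 48 h, 37 C, 5% CO2; luminescence readout, signal drop = growth inhibition.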

[8] = biological target: Transient receptor potential cation channel subfamily V member 1 (Homo sapiens) (UniProt Q8NER1); assay: HTS Assay for Compounds that Act as Enhancers of the Vanilloid Receptor 1 (AID 488979); also: 0% is about no effect
In short: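 Calcium influx kinetics via Fluo-8 (480/520 nm) in TRPV1-expressing cells, 2000/well cultured overnight at 35.5C. Compound-alone read 3 min (agonist phase), followed by EC20 capsaicin challenge for 2 min (enhancer phase).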

[9] = biological target: Thyrotropin receptor (Homo sapiens) (UniProt P16473); assay: qHTS Assay for Antagonists of the Thyroid Stimulating Hormone Receptor (AID 488980); also: series mostly up to about 58 µM; 0% is about no effect
In short: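 Inhibition of TSH-stimulated cAMP accumulation was quantified by homogeneous time-resolved FRET in TSHR-transfected HEK293 cells. Agonist: TSH, 4 nM final (EC80).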

[10] = biological target: Thyrotropin-releasing hormone receptor (Homo sapiens) (UniProt P34981); assay: qHTS for Small Molecule Agonists and Allosteric Enhancers of Human TRH Receptor: Validation Screen for Agonists (AID 493127;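 active = calcium activation more than 3 SD above the typical response in the agonist read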;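 also: intracellular calcium rise by fluo-8 fluorescence before TRH EC20 addition; 0% is about no effect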); conditions: TRH receptor agonist cell assay; at 2 µM; stronger effect = higher value
In short: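 Read-out: intracellular calcium release measured kinetically by FDSS (fluo-8, ex 480/em 530 nm), 1 reading/s after a 10-cycle baseline. TRHR cells, 2000/well, cultured 18 h at 33.5C, dye-loaded at room temp. Compound-evoked positive calcium signal flags agonists.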

[11] = biological target: Galactokinase (Homo sapiens) (UniProt P51570); assay: qHTS Validation Assay for Inhibitors of Human Galactokinase (GALK) (AID 493189); also: 0% is about no effect
In short: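 Enzyme activity is inferred from ATP consumption: human GALK phosphorylates galactose (100 uM) using 35 uM ATP for 1 h at room temperature, and luciferase-based Kinase-Glo Plus reports unconsumed ATP.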

[12] = Validation screen for small molecules that induce DNA re-replication in SW480 colon adenocarcinoma cells (AID 504364); also: 0% is about no effect
In short: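 Read-out: total Hoechst intensity of nuclei by fluorescence scanning imager; hits raise the fraction of nuclei with elevated DNA content. Cells received compound for 48 hr at 37 C before a 40 min stain.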

[13] = biological target: Androgen receptor (Homo sapiens) (UniProt P10275); assay: qHTS assay for small molecule agonists of androgen receptor signaling (AID 588515; active = well fitted curve in the direction sought with a large enough effect in the signal ratio, with a control signal flat; the % refers to the signal ratio; also: % is scaled to controls: 0 for no effect and ±100 for the full control effect); conditions: AR-UAS-bla HEK293, beta-lactamase ratio, agonist 16 h; stronger effect = higher value
In short: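 Stimulation of an AR-responsive β-lactamase reporter in GripTite HEK293 cells was measured after 16 h compound exposure at 37 °C, via CCF4 fluorescence after 2 h RT. EC50 from Hill fits, normalized to R1881 at 30 nM.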

[14] = biological target: Thyroid hormone receptor beta (Homo sapiens) (UniProt P10828); assay: qHTS assay for small molecule agonists of thyroid hormone receptor beta signaling (AID 588545; calls by dose curve)
In short: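 Agonist activity was read as beta-lactamase CCF4 fluorescence (405 ex, 460/530 em), scaled between DMSO (0%) and 10 nM T3 (100%), then Hill-fitted for EC50 and efficacy. HEK 293 TR-UAS-bla cells in 2% charcoal/dextran FBS medium were exposed 18 h at 37 C.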

[15] = biological target: Voltage-gated inwardly rectifying potassium channel KCNH2 (Homo sapiens) (UniProt Q12809); assay: qHTS Assay for Small Molecule Inhibitors of the Human hERG Channel Activity (AID 588834);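 also: top concentration of the series differs between compounds; % is scaled to controls: 0 for no effect and ±100 for the full control effect; lower thallium flux fluorescence means stronger hERG block; nearly all actives have a fitted effect of over 50% in size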
In short: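 Homogeneous FluxOR thallium flux assay using hERG-expressing U2OS cells (BacMam). Compound treatment about 10 minutes preceded stimulation; reduced fluorescence taken as channel block.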

[16] = qHTS assay for small molecule activators of the nuclear factor-kappa B (NF-kB) signaling pathway (AID 651749; active = well fitted activation curve with a large enough effect in the signal ratio; the % refers to the signal ratio; also: series mostly up to about 77 µM; % of control where 0% means no effect); conditions: NF-kB-bla ME-180 cells, beta-lactamase FRET ratio, 16 h; stronger effect = higher value
In short: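 FRET-based beta-lactamase detection in ME-180 cells reports NF-kB response-element-driven transcription following overnight (16 hr) compound treatment.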

[17] = qHTS assay for environmental chemicals that activate the Aryl hydrocarbon Receptor (AhR) signaling pathway (AID 651777); conditions: 1A2-DRE human hepatoma cells, luciferase, 24 h; activation: stronger effect = higher value; also: % of control where 0% means no effect; nearly all actives have a fitted effect of over 15% in size
In short: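 Luminescence read-out: One-Glo added for 30 min at RT after 24 hr compound treatment (37 C, 5% CO2) of human hepatoma cells expressing a DRE/CYP1A2 promoter–luciferase reporter; increased signal indicates AhR activation.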

[18] = qHTS assay for small molecule agonists of the antioxidant response element (ARE) signaling pathway measured by Nrf2-dependant transcriptional activity (AID 720636; active = well fitted curve in the direction sought with a large enough effect in the repeat runs; an effect the other way counts as inactive or inconclusive;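 also: HepG2 cells with an ARE-driven luciferase reporter; % of control where 0% means no effect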)
In short: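 HepG2 ARE-luc reporter line, 1% dialyzed FBS; 6 hr attachment at 37 C, compound pinned in, 16 hr at 37 C/5% CO2; ONE-Glo, 30 min RT, luminescence read.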

[19] = qHTS assay for small molecule agonists of the antioxidant response element (ARE) signaling pathway measured by Nrf2-dependant transcriptional activity - cell viability counter screen (AID 720653; active = well fitted curve in the direction sought with a large enough effect in the repeat runs; an effect the other way counts as inactive or inconclusive; also: % is scaled to controls: 0 for no effect and ±100 for the full control effect); conditions: ARE-bla HepG2 viability, CellTiter-Glo ATP luminescence, 16 h; stronger effect = lower value
In short: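 Cytotoxicity counter screen: intracellular ATP quantified by CellTiter-Glo luminescence in the same ARE-bla HepG2 plates, after 16 h compound exposure and a 2 h beta-lactamase substrate step.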

[20] = biological target: Nuclear receptor subfamily 1 group I member 2 (Rattus norvegicus) (UniProt Q9R1A7); assay: qHTS assay for small molecule activators of the rat pregnane X receptor (rPXR) signaling pathway (AID 651751; call rule not given here; also: 0% is about no effect); conditions: rPXR reporter cells, luciferase (One-Glo), 24 h

Chain of 3',5'-cyclic-AMP phosphodiesterase 4B (Homo sapiens) (Q07343 whole entry, looked up): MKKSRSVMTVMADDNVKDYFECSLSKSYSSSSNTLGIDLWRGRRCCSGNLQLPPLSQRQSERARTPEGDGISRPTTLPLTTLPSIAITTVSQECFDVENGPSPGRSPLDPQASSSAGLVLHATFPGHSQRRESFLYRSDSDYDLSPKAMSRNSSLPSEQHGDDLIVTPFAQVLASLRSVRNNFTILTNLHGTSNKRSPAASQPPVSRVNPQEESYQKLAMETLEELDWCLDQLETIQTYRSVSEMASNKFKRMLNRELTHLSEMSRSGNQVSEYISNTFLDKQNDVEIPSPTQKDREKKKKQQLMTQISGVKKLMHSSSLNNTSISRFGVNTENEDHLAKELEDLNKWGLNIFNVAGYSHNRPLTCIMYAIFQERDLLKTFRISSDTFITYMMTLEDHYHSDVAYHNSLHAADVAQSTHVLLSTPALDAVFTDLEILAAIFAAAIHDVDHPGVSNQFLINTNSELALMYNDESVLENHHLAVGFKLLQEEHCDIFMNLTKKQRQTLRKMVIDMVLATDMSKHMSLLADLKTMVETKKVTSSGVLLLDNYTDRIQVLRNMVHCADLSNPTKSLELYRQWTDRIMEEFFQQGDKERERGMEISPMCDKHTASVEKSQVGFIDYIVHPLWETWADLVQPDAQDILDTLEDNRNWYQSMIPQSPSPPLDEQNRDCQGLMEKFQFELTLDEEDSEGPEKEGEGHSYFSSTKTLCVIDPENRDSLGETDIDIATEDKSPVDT
Chain of Transient receptor potential cation channel subfamily V member 1 (Homo sapiens) (Q8NER1 whole entry, looked up): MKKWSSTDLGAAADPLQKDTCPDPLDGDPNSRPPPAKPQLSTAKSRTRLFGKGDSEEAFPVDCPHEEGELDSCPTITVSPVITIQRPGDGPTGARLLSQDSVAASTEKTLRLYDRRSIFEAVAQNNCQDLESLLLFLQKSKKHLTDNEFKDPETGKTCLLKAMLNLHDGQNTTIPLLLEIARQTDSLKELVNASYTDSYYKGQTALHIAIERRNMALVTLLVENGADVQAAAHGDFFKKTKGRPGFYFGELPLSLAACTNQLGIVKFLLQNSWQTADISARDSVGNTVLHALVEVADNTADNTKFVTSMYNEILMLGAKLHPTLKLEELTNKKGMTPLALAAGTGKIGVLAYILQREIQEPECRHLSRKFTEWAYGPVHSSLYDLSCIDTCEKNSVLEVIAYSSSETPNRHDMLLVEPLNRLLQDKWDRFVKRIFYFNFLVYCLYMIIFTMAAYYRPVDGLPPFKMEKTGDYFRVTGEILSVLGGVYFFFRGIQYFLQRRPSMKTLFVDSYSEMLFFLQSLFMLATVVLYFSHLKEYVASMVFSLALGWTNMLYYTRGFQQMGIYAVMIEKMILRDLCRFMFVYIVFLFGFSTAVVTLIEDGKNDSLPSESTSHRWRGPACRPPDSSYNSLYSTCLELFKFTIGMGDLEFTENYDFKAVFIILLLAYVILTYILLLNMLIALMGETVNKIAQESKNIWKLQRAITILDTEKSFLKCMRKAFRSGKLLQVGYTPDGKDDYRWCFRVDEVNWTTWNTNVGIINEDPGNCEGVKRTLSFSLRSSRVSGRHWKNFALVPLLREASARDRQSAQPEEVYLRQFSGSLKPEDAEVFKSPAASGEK
Chain of Thyrotropin-releasing hormone receptor (Homo sapiens) (P34981 whole entry, looked up): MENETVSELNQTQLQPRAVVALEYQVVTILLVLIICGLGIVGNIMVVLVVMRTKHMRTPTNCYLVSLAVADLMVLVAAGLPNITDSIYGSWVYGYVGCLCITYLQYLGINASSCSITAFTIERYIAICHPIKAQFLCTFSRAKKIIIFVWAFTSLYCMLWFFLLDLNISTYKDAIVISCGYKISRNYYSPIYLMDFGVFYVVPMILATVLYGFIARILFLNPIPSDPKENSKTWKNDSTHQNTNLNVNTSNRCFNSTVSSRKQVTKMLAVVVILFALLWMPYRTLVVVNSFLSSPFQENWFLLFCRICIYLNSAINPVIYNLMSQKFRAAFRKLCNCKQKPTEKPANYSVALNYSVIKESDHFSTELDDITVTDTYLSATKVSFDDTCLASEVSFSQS
Chain of Cytochrome P450 1A2 (Homo sapiens) (P05177 whole entry, looked up): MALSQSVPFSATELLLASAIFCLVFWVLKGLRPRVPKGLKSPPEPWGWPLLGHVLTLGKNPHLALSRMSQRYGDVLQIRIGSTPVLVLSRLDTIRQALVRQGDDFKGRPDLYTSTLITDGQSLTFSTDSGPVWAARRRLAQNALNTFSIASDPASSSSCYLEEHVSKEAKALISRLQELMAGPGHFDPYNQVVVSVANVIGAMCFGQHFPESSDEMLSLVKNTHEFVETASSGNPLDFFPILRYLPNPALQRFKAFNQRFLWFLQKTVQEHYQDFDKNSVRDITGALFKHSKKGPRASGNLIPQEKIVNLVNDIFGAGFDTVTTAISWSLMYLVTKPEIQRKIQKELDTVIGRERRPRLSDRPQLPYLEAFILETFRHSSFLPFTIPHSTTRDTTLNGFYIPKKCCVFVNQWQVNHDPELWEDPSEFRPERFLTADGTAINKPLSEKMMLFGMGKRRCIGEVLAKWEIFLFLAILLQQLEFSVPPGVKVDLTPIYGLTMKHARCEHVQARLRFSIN
Chain of Thyroid hormone receptor beta (Homo sapiens) (P10828 whole entry, looked up): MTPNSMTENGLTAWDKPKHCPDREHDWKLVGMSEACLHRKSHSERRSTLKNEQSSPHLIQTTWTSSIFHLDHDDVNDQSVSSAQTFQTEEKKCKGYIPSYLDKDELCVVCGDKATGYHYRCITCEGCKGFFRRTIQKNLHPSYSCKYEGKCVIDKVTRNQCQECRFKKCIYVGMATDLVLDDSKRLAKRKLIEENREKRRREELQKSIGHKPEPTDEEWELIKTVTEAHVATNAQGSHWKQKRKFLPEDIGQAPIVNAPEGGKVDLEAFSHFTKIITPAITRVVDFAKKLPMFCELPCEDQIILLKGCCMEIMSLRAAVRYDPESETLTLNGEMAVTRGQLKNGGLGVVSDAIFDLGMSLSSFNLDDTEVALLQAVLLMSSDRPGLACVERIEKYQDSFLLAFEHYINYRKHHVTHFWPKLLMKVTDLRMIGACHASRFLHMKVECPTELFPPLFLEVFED
Chain of ATP-dependent DNA helicase Q1 (Homo sapiens) (P46063 whole entry, looked up): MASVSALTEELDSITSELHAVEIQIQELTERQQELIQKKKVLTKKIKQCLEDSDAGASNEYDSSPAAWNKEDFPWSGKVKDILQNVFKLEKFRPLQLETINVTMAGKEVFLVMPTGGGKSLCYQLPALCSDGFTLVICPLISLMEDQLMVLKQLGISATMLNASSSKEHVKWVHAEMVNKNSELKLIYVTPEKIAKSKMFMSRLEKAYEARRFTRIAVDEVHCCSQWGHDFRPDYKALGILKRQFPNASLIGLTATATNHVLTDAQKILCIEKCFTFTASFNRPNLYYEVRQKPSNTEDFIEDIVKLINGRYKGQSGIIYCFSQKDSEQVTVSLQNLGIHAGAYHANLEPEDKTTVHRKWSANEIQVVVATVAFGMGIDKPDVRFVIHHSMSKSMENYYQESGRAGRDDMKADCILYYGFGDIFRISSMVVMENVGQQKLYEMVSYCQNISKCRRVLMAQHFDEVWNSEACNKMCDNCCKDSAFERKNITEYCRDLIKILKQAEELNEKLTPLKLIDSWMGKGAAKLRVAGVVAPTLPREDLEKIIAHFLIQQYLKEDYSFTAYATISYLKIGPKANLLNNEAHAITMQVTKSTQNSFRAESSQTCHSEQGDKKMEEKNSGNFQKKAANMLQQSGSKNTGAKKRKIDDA
Chain of Thyrotropin receptor (Homo sapiens) (P16473 whole entry, looked up): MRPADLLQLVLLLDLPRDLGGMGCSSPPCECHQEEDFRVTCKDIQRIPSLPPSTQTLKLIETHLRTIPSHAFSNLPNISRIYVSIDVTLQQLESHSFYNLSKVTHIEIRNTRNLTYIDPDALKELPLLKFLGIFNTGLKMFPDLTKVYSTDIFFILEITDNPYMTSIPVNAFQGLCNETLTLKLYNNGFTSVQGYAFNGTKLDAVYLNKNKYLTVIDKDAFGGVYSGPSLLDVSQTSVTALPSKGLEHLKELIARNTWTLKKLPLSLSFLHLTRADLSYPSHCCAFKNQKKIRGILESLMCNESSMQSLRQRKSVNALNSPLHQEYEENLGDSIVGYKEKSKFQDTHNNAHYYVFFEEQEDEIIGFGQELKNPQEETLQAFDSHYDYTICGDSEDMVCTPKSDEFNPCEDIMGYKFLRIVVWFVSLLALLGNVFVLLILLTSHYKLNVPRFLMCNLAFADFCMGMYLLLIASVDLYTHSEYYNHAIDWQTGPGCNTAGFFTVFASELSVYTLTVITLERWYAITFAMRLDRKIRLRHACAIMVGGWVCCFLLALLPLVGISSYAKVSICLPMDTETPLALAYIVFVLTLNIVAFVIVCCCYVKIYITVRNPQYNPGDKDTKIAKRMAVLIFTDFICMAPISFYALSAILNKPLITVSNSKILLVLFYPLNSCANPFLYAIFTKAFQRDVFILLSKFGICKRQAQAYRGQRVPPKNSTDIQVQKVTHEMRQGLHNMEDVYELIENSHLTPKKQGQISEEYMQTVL
Chain of Galactokinase (Homo sapiens) (P51570 whole entry, looked up): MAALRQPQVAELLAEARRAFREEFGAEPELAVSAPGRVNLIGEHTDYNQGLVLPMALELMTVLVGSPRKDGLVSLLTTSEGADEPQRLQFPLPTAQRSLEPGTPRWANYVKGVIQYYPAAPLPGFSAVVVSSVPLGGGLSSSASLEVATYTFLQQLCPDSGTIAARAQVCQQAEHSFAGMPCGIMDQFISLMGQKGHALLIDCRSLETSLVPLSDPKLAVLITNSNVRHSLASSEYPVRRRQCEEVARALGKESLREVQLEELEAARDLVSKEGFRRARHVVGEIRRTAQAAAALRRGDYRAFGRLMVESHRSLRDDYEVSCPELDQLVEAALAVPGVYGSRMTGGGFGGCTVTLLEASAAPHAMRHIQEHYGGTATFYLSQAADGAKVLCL

CN(CCOc1ccc(C[C@H](Nc2ccccc2C(=O)c2ccccc2)C(=O)O)cc1)c1ccccn1
inactive: Potency [1] | Potency [2] | Potency [4] | Potency [5] | Potency [6] | Potency [7] | outcome [8] | outcome [9] | activation [10] 2.06% | outcome [11] | outcome [12] | activation [13] -13.2% | outcome [14] | Potency [15] | activation [16] 1.83% | activation [17] 3.94% | outcome [18] | max response [19] 2.06% | max response [20] 1.12%
active: Potency [3] 8.91 µM
